Results from ChEMBL document CHEMBL3988442, “University of Dundee, Small-Polar-MMV Screening Library” (2021).

target: T1, Aspartate--tRNA(Asp/Asn) ligase (Mycobacterium tuberculosis (strain ATCC 25618 / H37Rv)) (UniProt P9WFW3); assay: Assay for Asp RNA synthetase-1 from Mycobacterium tuberculosis; format: functional; design: scale not given: direction of the effect not stated beside the values; details: 30 µM; also: in the data most compounds retested in dose-response had high values
T1 sequence (whole entry): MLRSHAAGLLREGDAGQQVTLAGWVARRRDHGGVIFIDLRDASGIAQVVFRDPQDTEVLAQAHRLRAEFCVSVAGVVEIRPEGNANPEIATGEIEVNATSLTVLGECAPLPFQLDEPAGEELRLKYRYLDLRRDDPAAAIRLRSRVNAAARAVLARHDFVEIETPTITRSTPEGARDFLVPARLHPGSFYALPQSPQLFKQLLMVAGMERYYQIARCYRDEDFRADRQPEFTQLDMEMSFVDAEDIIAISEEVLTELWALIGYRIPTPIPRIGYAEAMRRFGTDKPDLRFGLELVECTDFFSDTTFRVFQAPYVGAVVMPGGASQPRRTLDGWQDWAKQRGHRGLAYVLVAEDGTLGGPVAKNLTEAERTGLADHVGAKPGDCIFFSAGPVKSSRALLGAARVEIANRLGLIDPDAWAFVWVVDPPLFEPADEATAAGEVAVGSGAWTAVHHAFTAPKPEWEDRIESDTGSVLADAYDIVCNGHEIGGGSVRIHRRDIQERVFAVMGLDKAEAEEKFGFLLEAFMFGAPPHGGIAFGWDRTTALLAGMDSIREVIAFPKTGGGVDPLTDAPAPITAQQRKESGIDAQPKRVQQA

Compound	Percent Effect [%]
CS(=O)(=O)NCc1cn2c(n1)CN(C(=O)c1ccc[nH]1)CC2	1.81
COc1cccc(CN2CCC(c3nccn3C(C)C)CC2)c1	1.9
O=C(NCC1CCN(C(=O)c2ccoc2)CC1)c1ccccc1Br	-6.27
Cc1nn(C)c(C)c1CNCc1ccc(N2CCOCC2)nc1	2.11
COc1cccc2cc(CNCc3ccnc(N4CCOCC4)c3)oc12	-2.91
COc1cccc(COCC(=O)N2CCC(CC(N)=O)CC2)c1	-3.72
CCS(=O)(=O)N1CCO[C@H]2[C@H](OCC3CCCC3)CC[C@@H]21	-2.82
CCc1nnc(CN2CCN(C(=O)c3cc4ccccc4[nH]3)CC2)o1	-2.68
CCCN(C)C(=O)c1ccc2c(c1)[nH]c(=O)n2CCOCC	-2.29
COc1c(C2CCCN2Cc2c(C)noc2C)c(C)nn1C (centres undefined)	1.48
O=C(Nc1cccnc1)[C@H]1C[C@H]2OCC[C@H]2N(C(=O)c2ccsc2)C1	4.71
CCOCC1CN(S(=O)(=O)N(C)C)Cc2cnn(C)c21 (centres undefined)	-3.4
CC(NC(=O)N1CCN(CCc2ccccc2)CC1)c1nncn1C (centres undefined)	-7.6
O=C1CC2(CCCCC2)CC(=O)N1CC(O)COCc1ccc(Cl)cc1 (centres undefined)	0.607
Cc1n[nH]c(C)c1NC(=O)CN1CCOC(Cn2cccn2)C1 (centres undefined)	-0.605
Cc1ccsc1[C@@H]1CCN(C(=O)CCC(=O)N2CCCCCC2)C[C@H]1O	-0.418
Cc1cnn(CC2CN(Cc3nc(-c4ccoc4)no3)CCO2)c1 (centres undefined)	-3.63
O=C(NC(CO)CO)c1coc(COc2cccc(F)c2)n1	-1.14
COC(=O)N1CCCN(C(=O)NCc2ccc(Cl)s2)CC1	5.28

target: Shiga toxin 2 (Escherichia coli O157:H7) (UniProt P09385+P09386); assay: E. coli 0.157:H7 Shiga Toxin SOP - stx2 screening assay; format: functional; design: scale not given: direction of the effect not stated beside the values; details: 30 µM

Compound	Percent Effect [%]
O=C(c1cccc2c1OCO2)N1CCCC(n2cccn2)C1 (centres undefined)	17.8
CC[C@H](C)Nc1nccc(-c2cnc3sc(C)c(C)n3c2=O)n1	-27.1
CC(C)C(=O)NCCCn1ncc2c(Cl)cccc21	-6.02
Cn1cnnc1C1CCCN(C(=O)NCc2cc[nH]n2)C1 (centres undefined)	12.3
O=C(NCC1CC1)[C@@H]1CCO[C@@H]2CCN(Cc3ccco3)C[C@H]21	-6.74
COCCN1CCC(NC(=O)C2(c3cc(C)cc(C)c3)CC2)CC1	22.9
O=C(NCc1ccoc1)NC1CCCN(c2ncccn2)C1 (centres undefined)	15.2
O=C(C1CCC1)N1CCN(c2snc3ccccc23)CC1	10.4
CN(C)C(=O)CC1CC2(CCN(c3ncccn3)CC2)c2ccccc21 (centres undefined)	-6.02
O=C(CCc1cscn1)N1CCCC(c2ccn[nH]2)C1 (centres undefined)	5.88
Cc1cnn(CC(C)NCc2ccc(S(C)(=O)=O)cc2)c1 (centres undefined)	-66.9
Cc1nc(CN2CCN(Cc3nccn3C)CC2)no1	6.4
Cc1ccc2c(n1)N(Cc1cccnc1)CCN(C(=O)C1CCC1)C2	-15.2
COCCN(Cc1ccc(F)cc1Cl)C(=O)c1ccncc1	12
c1cncc(COCc2nnc3n2CCN(Cc2ccsc2)C3)c1	-54.6
Cc1cccc2c1cnn2CCCNC(=O)CCCC(=O)O	-61.8
CCCn1nc2c(cc1=O)CN(CC(=O)Nc1ccncc1)CC2	-19.5
CCCc1noc(CN(C)C(=O)C2COc3ccccc3C2)n1 (centres undefined)	-22.5
CCOc1cc(CN(C)CCOC)ccc1OC(F)F	-67.7
CN(CCN1CCCCCC1)C(=O)c1cc(CN2CCC(O)CC2)on1	-37.1

Compound	Percent Effect [%]
Cc1noc(C2CCN(Cc3cc(=O)n(C)c(=O)n3C)CC2)n1	-1.09
CS(=O)(=O)NCc1cn2c(n1)CN(C(=O)c1ccc[nH]1)CC2	-6.4
COc1cccc(CN2CCC(c3nccn3C(C)C)CC2)c1	-26.4
O=C(NCC1CCN(C(=O)c2ccoc2)CC1)c1ccccc1Br	3.64
Cc1nn(C)c(C)c1CNCc1ccc(N2CCOCC2)nc1	-24.1
COc1cccc2cc(CNCc3ccnc(N4CCOCC4)c3)oc12	26.8
COc1cccc(COCC(=O)N2CCC(CC(N)=O)CC2)c1	32.3
CCS(=O)(=O)N1CCO[C@H]2[C@H](OCC3CCCC3)CC[C@@H]21	-8.34
CCc1nnc(CN2CCN(C(=O)c3cc4ccccc4[nH]3)CC2)o1	8.5
CCCN(C)C(=O)c1ccc2c(c1)[nH]c(=O)n2CCOCC	-18.9
COc1c(C2CCCN2Cc2c(C)noc2C)c(C)nn1C (centres undefined)	6.54
O=C(Nc1cccnc1)[C@H]1C[C@H]2OCC[C@H]2N(C(=O)c2ccsc2)C1	-27.5
CCOCC1CN(S(=O)(=O)N(C)C)Cc2cnn(C)c21 (centres undefined)	6.68
CC(NC(=O)N1CCN(CCc2ccccc2)CC1)c1nncn1C (centres undefined)	-13.8
O=C1CC2(CCCCC2)CC(=O)N1CC(O)COCc1ccc(Cl)cc1 (centres undefined)	11
Cc1n[nH]c(C)c1NC(=O)CN1CCOC(Cn2cccn2)C1 (centres undefined)	31.6
Cc1ccsc1[C@@H]1CCN(C(=O)CCC(=O)N2CCCCCC2)C[C@H]1O	-23.3
Cc1cnn(CC2CN(Cc3nc(-c4ccoc4)no3)CCO2)c1 (centres undefined)	24
O=C(NC(CO)CO)c1coc(COc2cccc(F)c2)n1	-3.72
COC(=O)N1CCCN(C(=O)NCc2ccc(Cl)s2)CC1	-16.1
